These results are taken from PubChem BioAssay (Tox21).

A short description of assay [1]: A CellTox Green Cytotoxicity Assay to monitor cytotoxicity in HEK293 cells - 40 hour (AID 1224871). Further: nearly all actives have a fitted effect of over 45% in size. An outline of the steps: (§1)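 HEK293 cells, 600/well, were preincubated 5 hours and then exposed to compounds at 37 C for up to 40 hours. A cell-impermeant cyanine dye staining dead-cell DNA was read by fluorescence at 0, 8, 16, 24, 32 and 40 h time points.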
Assay [2] in a line: qHTS RealTime-Glo MT Cell Viability Assay in HepG2 cells - 8 hour (AID 1224873). Further: nearly all actives have a fitted effect of over 55% in size. An outline of the steps:
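Real-time viability: cells seeded at 600 per well together with NanoLuc and cell-permeant prosubstrate, compounds added after 5 h incubation. Luminescence tracked at 0, 8, 16, 24, 32 and 40 h of exposure.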
On the technique in general: qHTS replaces the single test concentration by a dilution series.

The nature of assay [3]: qHTS RealTime-Glo MT Cell Viability Assay in HEK293 cells - 40 hour (AID 1224874). Further: nearly all actives have a fitted effect of over 50% in size. Further: potency means the concentration at half of the fitted maximal effect. The following applies: RealTime-Glo luminescence; max response: active compounds read low. The method, boiled down:
(§2)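 600 cells/well were plated with the nonlytic NanoLuc/prosubstrate reagent, pre-incubated 5 h, then given 23 nL of compound in DMSO. Incubation at 37 C for 40 h, with luminescence from viable-cell-reduced substrate read repeatedly from 0 h.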

Assay [4] in a line: A CellTox Green Cytotoxicity Assay to monitor cytotoxicity in HEK293 cells - 24 hour (AID 1224875). Further: series mostly up to about 77 µM; nearly all actives have a fitted effect of over 45% in size. An outline of the steps: as §1
The nature of assay [5]: A CellTox Green Cytotoxicity Assay to monitor cytotoxicity in HepG2 cells - 16 hour (AID 1224876). Further: nearly all actives have a fitted effect of over 45% in size. Further: potency means the concentration at half of the fitted maximal effect. The method, boiled down:
(§3)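 HepG2 cells, 600/well, preincubated 5 h with CellTox Green dye, then exposed to Tox21 compounds in DMSO at 37 C for up to 40 h. Dead-cell DNA fluorescence read at the indicated time point.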

Assay [6] can be described thus: qHTS RealTime-Glo MT Cell Viability Assay in HepG2 cells - 32 hour (AID 1224877). Further: nearly all actives have a fitted effect of over 55% in size. The method, boiled down:
(§4)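 HepG2 cells (600/well) were dispensed with RealTime-Glo reagents, incubated 5 h at 37 °C, then treated with compounds in DMSO for up to 40 h. Nonlytic NanoLuc luminescence reflecting viable cells was read at each stated time point.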

Assay [7] is described as follows: A CellTox Green Cytotoxicity Assay to monitor cytotoxicity in HepG2 cells - 24 hour (AID 1224878). Further: nearly all actives have a fitted effect of over 45% in size. Further: potency means the concentration at half of the fitted maximal effect. An outline of the steps:
as §3

A short description of assay [8]: A CellTox Green Cytotoxicity Assay to monitor cytotoxicity in HepG2 cells - 40 hour (AID 1224879). Further: nearly all actives have a fitted effect of over 40% in size. Further: potency means the concentration at half of the fitted maximal effect. An outline of the steps:
as §3

The nature of assay [9]: qHTS RealTime-Glo MT Cell Viability Assay in HEK293 cells - 0 hour (AID 1224880). The method, boiled down:
as §2

Assay [10] can be described thus: A CellTox Green Cytotoxicity Assay to monitor cytotoxicity in HEK293 cells - 32 hour (AID 1224881). Further: nearly all actives have a fitted effect of over 40% in size. The method, boiled down:
as §1

Assay [11] in a line: A CellTox Green Cytotoxicity Assay to monitor cytotoxicity in HepG2 cells - 0 hour (AID 1224882). Further: nearly all actives have a fitted effect of over 35% in size. An outline of the steps: as §3
Assay [12] is described as follows: A CellTox Green Cytotoxicity Assay to monitor cytotoxicity in HepG2 cells - 32 hour (AID 1224883). Further: nearly all actives have a fitted effect of over 50% in size. Further: potency means the concentration at half of the fitted maximal effect. The method, boiled down: as §3
Assay [13] is described as follows: A CellTox Green Cytotoxicity Assay to monitor cytotoxicity in HEK293 cells - 8 hour (AID 1224884). Further: nearly all actives have a fitted effect of over 35% in size. The method, boiled down: as §1
Assay [14] in a line: qHTS RealTime-Glo MT Cell Viability Assay in HepG2 cells - 16 hour (AID 1224885). Further: nearly all actives have a fitted effect of over 50% in size. The method, boiled down:
as §4

Assay [15] can be described thus: qHTS RealTime-Glo MT Cell Viability Assay in HEK293 cells - 24 hour (AID 1224886). Further: nearly all actives have a fitted effect of over 50% in size. Further: potency means the concentration at half of the fitted maximal effect. On activity change, negative = cytotoxicity: top concentration of the series differs between compounds. The method, boiled down: (§5)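 HEK293 cells seeded with NanoLuc/prosubstrate reagent, rested 5 h at 37 C, then dosed and kept at 37 C up to 40 h. Nonlytic real-time luminescence from viable cells read at 0, 8, 16, 24, 32 and 40 h.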
Assay [16] in a line: qHTS RealTime-Glo MT Cell Viability Assay in HepG2 cells - 0 hour (AID 1224889). Further: nearly all actives have a fitted effect of over 50% in size. The method, boiled down:
as §4

Assay [17] can be described thus: A CellTox Green Cytotoxicity Assay to monitor cytotoxicity in HepG2 cells - 8 hour (AID 1224890). Further: nearly all actives have a fitted effect of over 45% in size. An outline of the steps:
as §3

The nature of assay [18]: A CellTox Green Cytotoxicity Assay to monitor cytotoxicity in HEK293 cells - 16 hour (AID 1224888). Further: nearly all actives have a fitted effect of over 35% in size. An outline of the steps: as §1
The nature of assay [19]: qHTS RealTime-Glo MT Cell Viability Assay in HEK293 cells - 16 hour (AID 1224872). Further: nearly all actives have a fitted effect of over 50% in size. Further: potency means the concentration at half of the fitted maximal effect. On activity change, negative = cytotoxicity: top concentration of the series differs between compounds. The method, boiled down:
as §5

Assay [20] in a line: qHTS RealTime-Glo MT Cell Viability Assay in HEK293 cells - 8 hour (AID 1224887). Further: nearly all actives have a fitted effect of over 50% in size. Further: potency means the concentration at half of the fitted maximal effect. On activity change, negative = cytotoxicity: top concentration of the series differs between compounds. An outline of the steps:
as §2

Unmarked numbers belong to inactive results. Inconclusive results are not listed. Activity calls are given as the source filed them. The call rests on the fitted dose curve; in most records, active means well fitted curve in the direction sought with a large enough effect in the repeat runs; inconclusive means weak or mixed curves; inactive means no such curve, though single readings can be large; an effect the other way counts as inactive or inconclusive.
On the % scale 0 is the no-effect control and ±100 the full control effect.

Regarding `SCCOCCOCCS`, the Potency entry in [1], in assay [4], in assay [5], in [6], in assay [7] and in [8] was “inactive” throughout. In addition, the Potency entry in assay [9], in assay [10], in assay [11], in assay [12], in [13] and in assay [15] was “inactive” throughout. Further, the Potency entry in [16] and in assay [17] was “inactive” each time. The result in assay [2] and in assay [14] was inactive. Also, the max response in assay [3] was -3.19%.

For the compound `O=C1c2ccccc2C(=O)C1c1ccc2ccccc2n1`, the compound was called inactive in assay [2] and in assay [14]. The Potency result in assay [5], in assay [6], in assay [7], in [8], in [9] and in assay [11] was “inactive” each time. For the same compound, the Potency result in assay [16] and in assay [17] was “inactive” in each case.

For the compound `CCN(CCCCOC(=O)c1ccc(OC)c(OC)c1)C(C)Cc1ccc(OC)cc1` (configuration not stated), the Potency entry in assay [1], in assay [4], in assay [5], in assay [6], in assay [9] and in assay [10] was “inactive” in each case. For the same compound, the Potency entry in assay [11], in assay [13], in assay [18] and in assay [17] was “inactive” each time. Also, the compound was classed as inactive in [2] and in [14].

`O=[N+]([O-])c1cccc(I)c1`: the Potency entry in assay [19], in [4], in [5], in assay [6], in [7] and in assay [8] was “inactive” throughout. For the same compound, the Potency result in assay [9], in [11], in assay [12], in [13], in [15] and in assay [20] was “inactive” in each case. Further, the Potency entry in assay [18], in assay [16] and in [17] was “inactive” in each case. For the same compound, the compound was called inactive in [2] and in assay [14]. Moreover, the max response in assay [3] is 0.342%.

`O=C(O)COCC(=O)O`: the Potency result in [19], in assay [4], in assay [5], in assay [6], in assay [7] and in [8] was “inactive” in each case. Also, the Potency entry in assay [9], in assay [10], in assay [11], in assay [12], in assay [13] and in [15] was “inactive” throughout. Further, the Potency entry in [20] and in assay [17] was “inactive” throughout. Further, the compound was classed as inactive in assay [2] and in [14]. In assay [3], the max response was -0.496%.

With `CC1=C(C)C(=O)C(CCCCC#CCCCC#CCO)=C(C)C1=O`, the Potency entry in assay [1], in [4], in assay [5], in assay [7], in [8] and in [9] was “inactive” each time. Further, the Potency entry in assay [10], in assay [11], in assay [12], in assay [18] and in [17] was “inactive” in each case. The Potency in [19] is 0.601 µM (active); in [3], 0.674 µM (active); in [15] it was 0.601 µM (active); in assay [20], 0.535 µM (active).

In the case of `CC1=CC(=C(c2ccc(N)cc2)c2ccc(N)cc2)C=CC1=N`, the cytotoxicity increase in assay [1] was 5.33% [at 6.97 µM]; in assay [5] it was 1.38% [at 6.97 µM]; in assay [8] it was 5.34% [at 6.97 µM]; in [13], -4.58% [at 6.97 µM]; in assay [17], 1.46% [at 6.97 µM]. Further, the viability change, negative = cytotoxic in assay [2] is 2.31% [at 6.97 µM]. Moreover, the activity change in assay [4] was -0.584% [at 6.97 µM, active compounds read high]; in assay [18], -0.601% [at 6.97 µM, active compounds read high]. The activity change, negative = cytotoxic in assay [6] was -1.73% [at 6.97 µM]; in assay [14] it was 0.128% [at 6.97 µM]. In addition, the figures for the cytotoxicity in [7] and in assay [11] were 0.887% [at 6.97 µM] and 0.461% [at 6.97 µM], respectively. Also, the activity change, negative = cytotoxicity was 12.8% [at 6.97 µM] in assay [9], -15.3% [at 6.97 µM] in assay [20] and 9.14% [at 6.97 µM] in assay [16].

In the case of `CC1=C(C)C(=O)C(C(CCCCCC(=O)O)c2ccccc2)=C(C)C1=O` (configuration not stated), the Potency result in assay [1], in [4], in assay [5], in assay [6], in assay [7] and in [8] was “inactive” each time. The Potency result in assay [9], in assay [10], in assay [11], in assay [12], in assay [13] and in [15] was “inactive” each time. The Potency result in assay [18] and in assay [17] was “inactive” each time. For the same compound, the call in assay [2] and in assay [14] was inactive. The max response in assay [3] was 3.36%. For the same compound, in assay [20], the Potency was 10.7 µM (active).

With `Clc1cccc(C(c2ccc3nc[nH]c3c2)n2ccnc2)c1` (configuration not stated), the Potency result in [1], in assay [4], in [5], in assay [6], in assay [7] and in assay [8] was “inactive” in each case. For the same compound, the Potency entry in assay [9], in assay [10], in assay [11], in [13], in [16] and in [17] was “inactive” in each case. Besides, the compound was called inactive in [2] and in [14]. Moreover, the max response in assay [3] is -17.1%. Also, the Potency in assay [20] was 3.38 µM (active).

`CCOc1ccc2c(c1)C(C)CC(C)(C)N2` (configuration not stated): the Potency result in assay [19], in [6], in assay [9], in [11], in assay [13] and in assay [15] was “inactive” throughout. The Potency entry in assay [20], in assay [18] and in [16] was “inactive” each time. In addition, the call in [2] and in assay [14] was inactive. Moreover, the max response in assay [3] is -1.9%. In addition, the Potency is 49 µM (active) in [7], 43.6 µM (active) in [8] and 43.6 µM (active) in assay [12].

Turning to `CC(C)=CCC/C(C)=C/C=N/O`, the Potency result in assay [19], in assay [5], in assay [6], in [7], in assay [8] and in assay [9] was “inactive” each time. The Potency result in assay [11], in [12], in assay [15], in [16] and in [17] was “inactive” each time. Moreover, the outcome in [2] and in [14] was inactive. In addition, the max response in [3] is -25.1%.

With `COc1ccc(/C=C/c2cc(OC)cc(=O)o2)cc1`, the Potency result in assay [1], in assay [4], in assay [5], in [6], in [7] and in assay [8] was “inactive” in each case. Further, the Potency result in assay [9], in assay [10], in assay [11], in [12], in [13] and in [20] was “inactive” each time. The Potency entry in [18] and in assay [17] was “inactive” throughout. Besides, the result in assay [2] and in assay [14] was inactive. Also, in assay [3], the Potency was 8.92 µM (active).

In the case of `COc1ccc(C(=O)c2ccc(C)cc2)c(O)c1`, the Potency entry in [1], in [4], in [5], in assay [6], in assay [7] and in [8] was “inactive” each time. For the same compound, the Potency result in assay [9], in assay [10], in [11], in assay [13], in [18] and in [16] was “inactive” in each case. Further, the Potency result in assay [17] is “inactive”. For the same compound, the compound was called inactive in [2] and in [14].

As for `C[C@]12CCC(=O)C=C1[C@@H]1C[C@@H]1[C@H]1[C@@H]3[C@@H]4C[C@@H]4[C@@]4(CCC(=O)O4)[C@@]3(C)CC[C@@H]12`, the Potency entry in [1], in [4], in [5], in assay [6], in assay [7] and in [8] was “inactive” each time. Further, the Potency result in [9], in assay [10], in assay [11], in [12], in assay [13] and in assay [20] was “inactive” throughout. Besides, the Potency result in [18], in assay [16] and in [17] was “inactive” throughout. The outcome in assay [2] and in assay [14] was inactive.

Regarding `COc1cccc([C@H](O)C2CCN(CCc3ccc(F)cc3)CC2)c1OC`, the Potency entry in assay [1], in [4], in assay [5], in assay [6], in [7] and in assay [9] was “inactive” throughout. The Potency entry in assay [10], in [11], in assay [12], in assay [13], in assay [20] and in assay [18] was “inactive” throughout. The Potency entry in assay [17] is “inactive”. Moreover, the compound was classed as inactive in assay [2] and in assay [14].

On to `C[C@H](CN1CCCC1)C(=O)c1ccc(C(F)(F)F)cc1`, for which the call in [2] was inactive. The Potency in assay [5], in [7], in assay [8] and in assay [12] was 21.3 µM (active) throughout. The Potency entry in [9], in assay [11], in assay [13], in [18], in assay [16] and in assay [17] was “inactive” each time.
